Source: PubChem (several laboratories)
WT yeast gro inh – growth inhibition of WT yeast, mitochondrial fusion screen; mitochondrial fusion phenotypic screen, WT strain; inhibition, % at 10 µM; hit rate 2.1% among 190,000; in the data active means inhibition above about 58%; tested in S. cerevisiae
L929 necroptosis – blocks zVAD induced death of L929 cells; L929 zVAD necroptosis rescue, ATP luminescence, 24 h; with zVAD 60 µM; viability rescue, % at 10 µM; AID 1377; hit rate 0.38% among 220,000;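 active means activation, scaled between plate controls, above about 75%, limit read from the data; inactive means activation under that limit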
Redox H2O2 prof – compounds producing H2O2 with reducing agent – biochemical, NIH compound library profiling, artefact control for MLSCN library redox annotation, primary screen; hit rate 0.03% among 200,000; DTT-dependent redox cycling H2O2, phenol red/HRP absorbance; 100% = 100 µM peroxide control, 0% = buffer; activation, % at 10 µM; AID 878;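 active means activation of at least 50% relative to the plate's high and low controls in the primary single-dose screen; inactive means activation below 50%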;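 further: compound incubated with DTT at 0.8 mM final as the reducing agent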
TNF death inh – blocks TNF-alpha induced death of Jurkat FADD-/- cells. activation (protection from cell death), % at 10 µM. hit rate 0.068% among 220,000. Jurkat FADD-/- TNF necroptosis rescue, ATP luminescence, 24 h; 0 = TNF only, 100 = no-TNF cells;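 active means activation, meaning protection from cell death, of at least 50% relative to plate controls; inactive means activation below 50%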;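 further: necroptosis triggered by 40 ng/mL TNF-alpha added together with compound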
PERK inhibitor – blocks human PERK kinase; hit rate 0.17% among 220,000; CHO PERK-DD fusion, SEAP luminescence translation reporter; inhibition, % at 5.6 µM;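 active means inhibition above the mean inhibition of all tested compounds plus 3 SD, set separately per screening campaign, cut at about 2.9% in these data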;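 further: PERK kinase domain activated by AP20187 dimerizer at 100 nM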
Target sequence (Q9NZJ5 whole entry, looked up, the tested form may be a part): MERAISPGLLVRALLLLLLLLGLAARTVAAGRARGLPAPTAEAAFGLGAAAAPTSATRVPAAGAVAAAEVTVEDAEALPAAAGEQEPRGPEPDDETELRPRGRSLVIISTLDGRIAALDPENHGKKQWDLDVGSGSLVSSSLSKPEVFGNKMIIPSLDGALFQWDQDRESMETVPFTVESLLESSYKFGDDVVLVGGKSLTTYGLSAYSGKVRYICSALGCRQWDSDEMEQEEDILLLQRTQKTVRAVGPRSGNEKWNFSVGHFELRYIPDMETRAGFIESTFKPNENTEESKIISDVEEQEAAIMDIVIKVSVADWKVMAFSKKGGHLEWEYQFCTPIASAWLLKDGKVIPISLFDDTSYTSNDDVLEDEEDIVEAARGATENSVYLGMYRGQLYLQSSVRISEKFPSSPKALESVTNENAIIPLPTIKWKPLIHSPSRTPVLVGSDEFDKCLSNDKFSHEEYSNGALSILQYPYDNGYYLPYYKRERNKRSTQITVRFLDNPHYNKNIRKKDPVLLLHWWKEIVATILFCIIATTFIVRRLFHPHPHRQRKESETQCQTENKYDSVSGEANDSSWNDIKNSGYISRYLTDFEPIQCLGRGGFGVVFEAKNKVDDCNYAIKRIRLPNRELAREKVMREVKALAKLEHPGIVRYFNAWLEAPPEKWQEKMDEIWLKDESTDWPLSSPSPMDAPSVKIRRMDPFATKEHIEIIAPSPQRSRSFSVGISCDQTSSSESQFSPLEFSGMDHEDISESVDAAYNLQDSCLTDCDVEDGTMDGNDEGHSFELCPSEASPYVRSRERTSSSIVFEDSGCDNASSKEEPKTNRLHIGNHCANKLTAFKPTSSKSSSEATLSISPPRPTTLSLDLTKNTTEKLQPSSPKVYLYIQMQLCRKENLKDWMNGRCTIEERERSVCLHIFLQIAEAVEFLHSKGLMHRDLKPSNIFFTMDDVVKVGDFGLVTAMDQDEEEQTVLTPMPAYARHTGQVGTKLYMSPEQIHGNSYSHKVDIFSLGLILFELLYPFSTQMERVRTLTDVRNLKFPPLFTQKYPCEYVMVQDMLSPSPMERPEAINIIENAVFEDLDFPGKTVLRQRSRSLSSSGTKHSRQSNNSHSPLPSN
PKD1 inh – PKD1 (human) kinase inhibition | hit rate 0.056% among 200,000 | Q15139 | inhibition, % (no concentration beside the values) | PKD1 kinase fluorescence polarization assay | AID 797; in the data active means inhibition above about 50%
Numbers stand for hits; 0 = inactive; - = not tested or not shown. Only some compounds are listed: those with a hit (about 2.4% of all), similar ones and a draw of the others.

SMILES	WT yeast gro inh	L929 necroptosis	Redox H2O2 prof	TNF death inh	PERK inhibitor	PKD1 inh
CN1CCN(CCCNC(=O)c2ccc(/C=C3\Sc4ccccc4N(Cc4ccccc4F)C3=O)cc2)CC1	0	0	0	0	0	0
Clc1ccc(-c2nnc(NCc3ccccc3)c3ccccc23)cc1	73	0	0	0	0	0
CCCCCCNC1=NCCS1	0	0	0	0	0	0
O=C(c1ccc(COc2ccccc2Cl)o1)N1CCN(Cc2ccc3c(c2)OCO3)CC1	0	0	0	0	0	0
COc1ccc(NC(=O)Cn2nnc(C(=O)NCCc3ccc(OC)c(OC)c3)c2N)c(OC)c1	0	0	0	0	0	0
O=C(Nc1ccn(Cc2c(F)c(F)cc(F)c2F)n1)c1ccc(COc2ccccc2Cl)cc1	0	0	0	0	0	0
C/C(=N\NC(=S)NCc1ccccc1)c1ccc2ccccc2c1OC(F)F	68	0	0	0	0	0
Cc1ccc(S(=O)(=O)N2CCCCC2)cc1C(=O)Nc1ccc(S(=O)(=O)Nc2ncccn2)cc1	-	0	-	0	0	-
O=C(Oc1ccc2c3c(c(=O)oc2c1)CCCC3)c1cccs1	0	0	0	0	0	0
Cc1nc(CSc2ccc(Cl)cc2)cc(NCc2ccccc2)n1	0	0	0	0	0	0
CCCC1=C(C(=O)OCC)C(c2ccc(NC(C)=O)cc2)NC(=O)N1 (stereo not drawn)	61	0	0	0	0	0
CCOC(=O)C1CCCN(C(=O)CN2C(=O)/C(=C/c3ccc(OC)cc3)Oc3ccccc32)C1 (stereo not drawn)	59.4	0	0	0	0	0
CC1=CC(C)(C)Nc2ccc(OC(=O)C(Cc3ccccc3)N3C(=O)c4ccccc4C3=O)cc21 (stereo not drawn)	0	97	0	0	0	0
Cc1noc(C)c1C(=O)OCC(=O)Nc1ccccc1Oc1ccccc1	59	0	0	0	0	0
S=c1[nH]nc(COc2cccc3ccccc23)n1Cc1ccccc1	-	0	-	0	0	-
Cc1nc2ccc(S(=O)(=O)NCC(=O)Nc3cccc(F)c3)cc2s1	0	0	0	0	0	0
Cc1nc(CS(=O)c2ccc(Cl)cc2)cc(NCc2ccc(Cl)cc2Cl)n1 (stereo not drawn)	59	0	0	0	0	0
S=C(Nc1ccccc1Oc1ccccc1)Nc1cccc(Cl)c1Cl	65	0	0	0	0	0
Cc1nc2ccc(NC(=O)c3nn(CC(C)C)c(=O)c4ccccc34)cc2s1	63.9	0	0	0	0	0
CCN1C(=O)/C(=C/C=C2/CCCN2C)OC1=S	0	0	0	0	0	0
O=C(COc1ccccc1)Nc1ccncc1	0	0	0	0	0	0
Cc1ccccc1NC(=S)NNC(=O)c1csc2c1CCC(C)C2 (stereo not drawn)	0	0	0	0	0	0
O=C(Nc1nccs1)c1ccc(N2C(=O)C3CCCCC3C2=O)cc1 (stereo not drawn)	0	0	0	0	0	0
c1ccc(-c2nnn(C34CC5CC(CC(C5)C3)C4)n2)cc1	81	0	0	0	0	0
O=C(N=Nc1c(O)n(Cc2ccccc2)c2ccccc12)c1cc2ccccc2cc1O	70	0	0	0	0	0
SMILES	WT yeast gro inh	L929 necroptosis	Redox H2O2 prof	TNF death inh	PERK inhibitor	PKD1 inh
CC(C)N1CCC(N2CCN(CCCn3cccn3)CC2CCO)CC1 (stereo not drawn)	0	0	0	0	0	0
Cn1c(/N=C/c2cc(Cl)ccc2O)nc2ccccc21	0	0	0	0	0	0
CSC(=Nc1ccccc1)Nc1ccccc1	-	0	-	0	2.9	-
O=C(O)/C=C/c1cnn(-c2ccccc2)c1	0	0	0	0	0	0
CSc1nc(C(=O)N2CCc3c([nH]c4ccccc34)C2c2ccccn2)cs1 (stereo not drawn)	59	0	0	0	0	0
CC(NC(=S)Nc1cccc(C(F)(F)F)c1)C(C)(C)C (stereo not drawn)	70.2	0	0	0	0	0
Cc1ccc(NC(=S)N2CCN(c3ncccn3)CC2)c(C)c1	0	0	0	0	0	0
CCCn1c2c(c(=N)c3c1CCC3)CCCC2	0	0	0	0	0	0
Clc1c(Cl)c(Cl)c2n[nH]nc2c1Cl	-	0	-	0	0	-
FC(F)(F)c1cccc(NC(=S)NCc2ccc(Cl)cc2)c1	75.2	0	0	0	0	0
Cc1ccccc1NC(=O)CCN1CCc2ccccc2C1	0	0	0	0	0	0
